{"source": "the supplement of paper PMC8728848", "binders": {"B1": {"name": "CvGal2 (Crassostrea virginica) (protein)", "chain": "MGSSHHHHHHSSGLVPRGSHMRIREAGKRKDTTKVYQIPDGLFPGQQVMLRGRVPWGSKSFSINFSATPRMGEGDILFHLNPRPSEGVCIRNALLNGSWGAEEKWQPYFPFDDGRSFSVKIEVTNDAFRTFVNGRPFVDFLHRTDFRAGKYLTLREGAEYYDVIFQSKPNIPLTTAIHNGMRIGKTIRIRGMCTAQDGFAINFNDNRNNIYFHFNARPAQRTVVRNSYFGSWGNEETAISKEFPFYPFLYFYASFVCMEDKFAVYVNDEHFIDFAHRGNPNNISVLQIKGSVNVLDTECLEPMGEDAMTEVDSGLENGDLFVLNGLMTERGKTFAVNFLNGFTENDDIALHFNPRKSTGEVVLNSRYGGAWQSEEKVALPGVFWSNRPLQVKVETKRNKFKIYVNGVDLAKYKIRGNVEDVHAVQVKGDVFLLETLLLKRLMKPVWERLTGGIRPGTWVTLQGTPKKNWQQFVVNFALDDTLDGDIAFHFNVRRGARQVVRNHRQSGAWGREETVTPFFAFDSEATFEIVFFVKEEKFLIYFNGKLFFEFVHRVPVERITHIYMDGDCNFYEPEVVI"}}, "experiment_in_all_cases": "glycan array binding signal (z-score within array); higher = stronger binding", "details_in_all_cases": "glycan notation: IUPAC condensed, linker removed", "key": {"[1]": {"biological_target": "GlcNAc(b1-2)[GlcNAc(b1-4)]Man(a1-3)[GlcNAc(b1-4)][GlcNAc(b1-2)[GlcNAc(b1-6)]Man(a1-6)]Man(b1-4)GlcNAc(b1-4)[Fuc(a1-6)]GlcNAc", "summary_of_the_method": "(§1)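 Arrays were curated from the Consortium for Functional Glycomics database, 3228 in total, and kept only where the protein sequence was available. Binding is expressed as a within-array Z-score. This score was averaged across arrays of the same protein sequence at different concentrations or buffers and across linkers, and negative values can be read as non-binding.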"}, "[2]": {"biological_target": "GlcNAc(b1-2)[GlcNAc(b1-6)]Man(a1-6)[GlcNAc(b1-2)Man(a1-3)]Man(b1-4)GlcNAc(b1-4)GlcNAc", "summary_of_the_method": "as §1"}, "[3]": {"biological_target": "GlcNAc(b1-3)Gal(b1-3)GalNAc", "summary_of_the_method": "as §1"}, "[4]": {"biological_target": "GlcNAc(b1-3)Gal(b1-4)GlcNAc(b1-3)Gal(b1-4)GlcNAc(b1-3)Gal(b1-4)GlcNAc(b1-3)Gal(b1-4)GlcNAc(b1-2)Man(a1-3)[GlcNAc(b1-3)Gal(b1-4)GlcNAc(b1-3)Gal(b1-4)GlcNAc(b1-3)Gal(b1-4)GlcNAc(b1-3)Gal(b1-4)GlcNAc(b1-2)Man(a1-6)]Man(b1-4)GlcNAc(b1-4)[Fuc(a1-6)]GlcNAc", "summary_of_the_method": "as §1"}, "[5]": {"biological_target": "GlcNAc(b1-3)Gal(b1-4)GlcNAc(b1-3)Gal(b1-4)GlcNAc(b1-3)Gal(b1-4)GlcNAc(b1-3)Gal(b1-4)GlcNAc(b1-2)[GlcNAc(b1-3)Gal(b1-4)GlcNAc(b1-3)Gal(b1-4)GlcNAc(b1-3)Gal(b1-4)GlcNAc(b1-3)Gal(b1-4)GlcNAc(b1-6)]Man(a1-6)[GlcNAc(b1-3)Gal(b1-4)GlcNAc(b1-3)Gal(b1-4)GlcNAc(b1-3)Gal(b1-4)GlcNAc(b1-3)Gal(b1-4)GlcNAc(b1-2)Man(a1-3)]Man(b1-4)GlcNAc(b1-4)[Fuc(a1-6)]GlcNAc", "summary_of_the_method": "as §1"}, "[6]": {"biological_target": "GlcNAc(b1-3)Gal(b1-4)GlcNAc(b1-6)[GlcNAc(b1-3)]Gal(b1-4)GlcNAc", "summary_of_the_method": "as §1"}, "GlcNAc(b1-3)Man": {"biological_target": "GlcNAc(b1-3)Man", "summary_of_the_method": "as §1"}, "[7]": {"biological_target": "GlcNAc(b1-4)GlcNAc(b1-4)GlcNAc(b1-4)GlcNAc(b1-4)GlcNAc(b1-4)GlcNAc", "summary_of_the_method": "as §1"}, "[8]": {"biological_target": "GlcNAc6S(b1-3)Gal(b1-4)GlcNAc", "summary_of_the_method": "as §1"}, "Kdn(a2-6)Gal(b1-4)GlcNAc": {"biological_target": "Kdn(a2-6)Gal(b1-4)GlcNAc", "summary_of_the_method": "as §1"}, "[9]": {"biological_target": "Man(a1-3)[Man(a1-6)]Man(a1-6)[Man(a1-3)]Man", "summary_of_the_method": "as §1"}, "Man(b1-4)GlcNAc": {"biological_target": "Man(b1-4)GlcNAc", "summary_of_the_method": "as §1"}, "[10]": {"biological_target": "Neu5Ac(a2-3)Gal(b1-3)GalNAc(b1-4)[Neu5Ac(a2-3)]Gal(b1-4)Glc", "summary_of_the_method": "as §1"}, "[11]": {"biological_target": "Neu5Ac(a2-3)Gal(b1-3)GlcNAc(b1-2)Man(a1-3)[Neu5Ac(a2-3)Gal(b1-3)GlcNAc(b1-2)Man(a1-6)]Man(b1-4)GlcNAc(b1-4)GlcNAc", "summary_of_the_method": "as §1"}, "[12]": {"biological_target": "Neu5Ac(a2-3)Gal(b1-4)GlcNAc(b1-2)[Neu5Ac(a2-3)Gal(b1-4)GlcNAc(b1-6)]Man(a1-6)[Neu5Ac(a2-3)Gal(b1-4)GlcNAc(b1-2)Man(a1-3)]Man(b1-4)GlcNAc(b1-4)GlcNAc", "summary_of_the_method": "as §1"}, "[13]": {"biological_target": "Neu5Ac(a2-3)Gal(b1-4)GlcNAc(b1-3)Gal(b1-4)GlcNAc(b1-3)Gal(b1-4)GlcNAc", "summary_of_the_method": "as §1"}, "[14]": {"biological_target": "Neu5Ac(a2-3)Gal(b1-4)GlcNAc(b1-3)Gal(b1-4)GlcNAc(b1-3)[Neu5Ac(a2-3)Gal(b1-4)GlcNAc(b1-3)Gal(b1-4)GlcNAc(b1-6)]GalNAc", "summary_of_the_method": "as §1"}, "[15]": {"biological_target": "Neu5Ac(a2-3)Gal(b1-4)GlcNAc(b1-6)GalNAc", "summary_of_the_method": "as §1"}, "[16]": {"biological_target": "Neu5Ac(a2-6)Gal(b1-4)GlcNAc(b1-2)Man(a1-3)[Neu5Ac(a2-6)Gal(b1-4)GlcNAc(b1-2)Man(a1-6)]Man(b1-4)GlcNAc(b1-4)GlcNAc", "summary_of_the_method": "as §1"}, "[17]": {"biological_target": "Neu5Ac(a2-6)Gal(b1-4)GlcNAc(b1-2)[Neu5Ac(a2-6)Gal(b1-4)GlcNAc(b1-4)]Man(a1-3)[GlcNAc(b1-4)][Neu5Ac(a2-6)Gal(b1-4)GlcNAc(b1-2)[Neu5Ac(a2-6)Gal(b1-4)GlcNAc(b1-6)]Man(a1-6)]Man(b1-4)GlcNAc(b1-4)GlcNAc", "summary_of_the_method": "as §1"}, "[18]": {"biological_target": "Neu5Ac(a2-6)Gal(b1-4)GlcNAc(b1-6)GalNAc", "summary_of_the_method": "as §1"}, "[19]": {"biological_target": "Neu5Ac(a2-6)Gal(b1-4)GlcNAc(b1-6)[Gal(b1-3)GlcNAc(b1-3)]Gal(b1-4)Glc", "summary_of_the_method": "as §1"}, "[20]": {"biological_target": "Neu5Ac(a2-6)GalNAc(b1-4)GlcNAc6S", "summary_of_the_method": "as §1"}, "[21]": {"biological_target": "Neu5Ac(a2-8)Neu5Ac(a2-8)Neu5Ac", "summary_of_the_method": "as §1"}, "[22]": {"biological_target": "Neu5Gc(a2-3)Gal(b1-3)[Fuc(a1-4)]GlcNAc", "summary_of_the_method": "as §1"}, "[23]": {"biological_target": "Neu5Gc(b2-6)Gal(b1-4)GlcNAc", "summary_of_the_method": "as §1"}}, "note": "About 410 targets per protein were measured; listed, in parts, are those with the strongest signals and a random draw of the rest."}
{"binder": "B1", "values": [{"measurement": "glycan array binding signal (z-score)", "setting": "[1]", "result": -0.32}, {"measurement": "glycan array binding signal (z-score)", "setting": "[2]", "result": -0.338}, {"measurement": "glycan array binding signal (z-score)", "setting": "[3]", "result": -0.316}, {"measurement": "glycan array binding signal (z-score)", "setting": "[4]", "result": -0.163}, {"measurement": "glycan array binding signal (z-score)", "setting": "[5]", "result": 0.428}, {"measurement": "glycan array binding signal (z-score)", "setting": "[6]", "result": -0.345}, {"measurement": "glycan array binding signal (z-score)", "setting": "GlcNAc(b1-3)Man", "result": -0.33}, {"measurement": "glycan array binding signal (z-score)", "setting": "[7]", "result": -0.345}, {"measurement": "glycan array binding signal (z-score)", "setting": "[8]", "result": -0.328}, {"measurement": "glycan array binding signal (z-score)", "setting": "Kdn(a2-6)Gal(b1-4)GlcNAc", "result": -0.329}, {"measurement": "glycan array binding signal (z-score)", "setting": "[9]", "result": -0.325}, {"measurement": "glycan array binding signal (z-score)", "setting": "Man(b1-4)GlcNAc", "result": -0.333}, {"measurement": "glycan array binding signal (z-score)", "setting": "[10]", "result": -0.328}, {"measurement": "glycan array binding signal (z-score)", "setting": "[11]", "result": -0.338}, {"measurement": "glycan array binding signal (z-score)", "setting": "[12]", "result": -0.325}, {"measurement": "glycan array binding signal (z-score)", "setting": "[13]", "result": -0.337}, {"measurement": "glycan array binding signal (z-score)", "setting": "[14]", "result": -0.323}, {"measurement": "glycan array binding signal (z-score)", "setting": "[15]", "result": -0.339}, {"measurement": "glycan array binding signal (z-score)", "setting": "[16]", "result": -0.305}, {"measurement": "glycan array binding signal (z-score)", "setting": "[17]", "result": -0.336}, {"measurement": "glycan array binding signal (z-score)", "setting": "[18]", "result": -0.339}, {"measurement": "glycan array binding signal (z-score)", "setting": "[19]", "result": -0.133}, {"measurement": "glycan array binding signal (z-score)", "setting": "[20]", "result": -0.331}, {"measurement": "glycan array binding signal (z-score)", "setting": "[21]", "result": -0.335}, {"measurement": "glycan array binding signal (z-score)", "setting": "[22]", "result": -0.338}, {"measurement": "glycan array binding signal (z-score)", "setting": "[23]", "result": -0.336}]}
